Calls of active or inactive are those of the source. How the source made its calls: active means hit-call score of the fitted dose curve at least 0.9, where 1 is the maximum; inactive means score below 0.9.
Tests used:
Conditions in all cases: mRNA level, 48 h; actives raise or lower the signal
[1] = read-out: Fatty Acid-Binding Protein 1 (FABP1), FABP1 (gene 2168); assay: LTEA_HepaRG_FABP1: Life Technologies and Expression Analysis (LTEA) Assay for Fatty Acid-Binding Protein 1 (FABP1) using HepaRG (AID 2283494)
Method in brief: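 Values reflect bidirectional concentration-response fitting of FABP1 mRNA change against 0.5% DMSO controls. Human HepaRG cultures received eight half-log doses (top 100 uM) for 48 h; expression quantified by TaqMan qRT-PCR with housekeeping-gene normalization.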

[2] = read-out: Cytochrome P450 4A22 (Homo sapiens) (UniProt Q5TCH4); assay: LTEA_HepaRG_CYP4A22: Life Technologies and Expression Analysis (LTEA) Assay for Cytochrome P450 4A22 (CYP4A22) using HepaRG (AID 2283495)
Method in brief: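 Gene expression measured by qRT-PCR against three housekeeping genes (ACTB, GAPDH, POLR2A), with gain or loss fitted relative to 0.5% DMSO vehicle. HepaRG cultures received 48 h chemical treatment, top concentration 100 uM, half-log steps, duplicate wells.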

[3] = read-out: Cytochrome P450 7A1 (Homo sapiens) (UniProt P22680); assay: LTEA_HepaRG_CYP7A1: Life Technologies and Expression Analysis (LTEA) Assay for Cytochrome P450 7A1 (CYP7A1) using HepaRG (AID 2283496)
Method in brief: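 HepaRG, 48 h exposure, 8-pt half-log series from 100 uM, 0.5% DMSO vehicle, duplicates. Readout: TaqMan qRT-PCR mRNA vs three housekeeping genes; bidirectional curve fit against DMSO baseline.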

[4] = read-out: Glutamate-cysteine ligase catalytic (GCLC), GCLC (gene 2729); assay: LTEA_HepaRG_GCLC: Life Technologies and Expression Analysis (LTEA) Assay for Glutamate-cysteine ligase catalytic (GCLC) using HepaRG (AID 2283498)
Method in brief: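 Oxidative-stress marker GCLC is measured as mRNA change in human HepaRG liver cells after 48 h chemical treatment in 0.5% DMSO, eight concentrations from 100 uM. Activity is fitted bidirectionally against vehicle.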

[5] = read-out: growth arrest and DNA damage 45 (GADD45G), GADD45G (gene 10912); assay: LTEA_HepaRG_GADD45G: Life Technologies and Expression Analysis (LTEA) Assay for growth arrest and DNA damage 45 (GADD45G) using HepaRG (AID 2283499)
Method in brief: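 GADD45G transcript level by qRT-PCR (housekeeping-normalized: ACTB, GAPDH, POLR2A) after 48 h chemical treatment of a single HepaRG lot in serum-free induction medium; eight-point half-log series up to 100 uM in 0.5% DMSO, duplicates, up- or down-regulation scored.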

[6] = read-out: Glutamate-cysteine ligase regulatory (GCLM), GCLM (gene 2730); assay: LTEA_HepaRG_GCLM: Life Technologies and Expression Analysis (LTEA) Assay for Glutamate-cysteine ligase regulatory (GCLM) using HepaRG (AID 2283500)
Method in brief: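 GCLM expression quantified by qRT-PCR, normalized to three housekeeping genes, after 48 h chemical treatment of HepaRG cells in duplicate at 8 concentrations (top 100 uM, half-log steps, 0.5% DMSO). Changes fitted both directions against vehicle.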

[7] = read-out: Heat shock 70 kDa protein 1 (HSPA1A), gene 3303; assay: LTEA_HepaRG_HSPA1A: Life Technologies and Expression Analysis (LTEA) Assay for Heat shock 70 kDa protein 1 (HSPA1A) using HepaRG (AID 2283502)
Method in brief: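 HSPA1A expression measured by qRT-PCR with ACTB/GAPDH/POLR2A normalization; curves fitted in both directions relative to DMSO vehicle. Exposure: 48 h in HepaRG cells, duplicate 8-point half-log series from 100 uM, 0.5% DMSO, serum-free induction medium.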

[8] = read-out: Hypoxia-inducible factor 1-alpha (Homo sapiens) (UniProt Q16665); assay: LTEA_HepaRG_HIF1A: Life Technologies and Expression Analysis (LTEA) Assay for Hypoxia-inducible factor 1 (HIF1A) Trancription factor using HepaRG (AID 2283503)
Method in brief: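 HIF1A transcript level read by qRT-PCR (ACTB, GAPDH, POLR2A normalization) after 48 h chemical exposure of HepaRG cultures. Eight half-log concentrations, top 100 uM, 0.5% DMSO vehicle, duplicates; bidirectional curve fit against DMSO baseline.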

[9] = read-out: Glutathione S-transferase M3 (GSTM3), GSTM3 (gene 2947); assay: LTEA_HepaRG_GSTM3: Life Technologies and Expression Analysis (LTEA) Assay for Glutathione S-transferase M3 (GSTM3) using HepaRG (AID 2283501)
Method in brief: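 GSTM3 transcript levels came from Fluidigm TaqMan qRT-PCR normalized to three housekeeping genes, fitted in both directions against DMSO. HepaRG cultures received chemicals for 48 h in serum-free induction medium (0.5% DMSO), 8 half-log concentrations up to 100 uM, duplicate.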

Measured: AC50

Sequence of Hypoxia-inducible factor 1-alpha (Homo sapiens) (Q16665 whole entry, looked up): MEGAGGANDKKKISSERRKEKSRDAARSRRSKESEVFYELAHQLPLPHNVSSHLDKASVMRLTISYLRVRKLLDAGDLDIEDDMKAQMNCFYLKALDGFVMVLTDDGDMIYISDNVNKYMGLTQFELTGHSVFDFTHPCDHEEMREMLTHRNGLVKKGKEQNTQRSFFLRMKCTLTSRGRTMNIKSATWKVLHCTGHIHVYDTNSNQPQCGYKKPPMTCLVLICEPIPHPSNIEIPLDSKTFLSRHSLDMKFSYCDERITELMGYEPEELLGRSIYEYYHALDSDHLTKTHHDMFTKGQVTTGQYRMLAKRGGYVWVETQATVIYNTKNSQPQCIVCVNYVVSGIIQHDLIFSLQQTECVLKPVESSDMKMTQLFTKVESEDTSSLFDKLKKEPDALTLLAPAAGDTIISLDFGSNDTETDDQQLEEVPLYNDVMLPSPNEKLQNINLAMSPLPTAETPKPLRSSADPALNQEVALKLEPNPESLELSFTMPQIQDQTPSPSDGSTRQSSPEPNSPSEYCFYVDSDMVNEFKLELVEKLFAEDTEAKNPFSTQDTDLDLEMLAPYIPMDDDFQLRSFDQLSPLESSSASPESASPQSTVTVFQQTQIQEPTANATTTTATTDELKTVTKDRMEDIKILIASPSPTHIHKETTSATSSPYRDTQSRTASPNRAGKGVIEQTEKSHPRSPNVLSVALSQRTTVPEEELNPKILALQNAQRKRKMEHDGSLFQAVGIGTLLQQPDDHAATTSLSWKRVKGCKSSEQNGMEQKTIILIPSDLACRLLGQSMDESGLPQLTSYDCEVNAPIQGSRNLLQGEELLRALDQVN

CCOP(=O)(SC(C)CC)N1CCSC1=O (stereo not drawn)
inactive: [4] | [5] | [6] | [7] | [8]
active: [1] 16.1 µM | [2] 12.6 µM | [3] 32.3 µM

COP(=O)(OC)C(O)C(Cl)(Cl)Cl (stereo not drawn)
inactive: [1] | [4] | [5] | [6] | [7]

CCCOc1nn(C(=O)NS(=O)(=O)c2ccccc2C(=O)OC)c(=O)n1C
inactive: [1] | [2] | [3] | [4] | [5] | [6] | [7] | [8]

CC(=NC#N)N(C)Cc1ccc(Cl)nc1
inactive: [1] | [2] | [3] | [4] | [5] | [6] | [7] | [8]

COc1cccc(C(=O)NN(C(=O)c2cc(C)cc(C)c2)C(C)(C)C)c1C
inactive: [1] | [2] | [4] | [5] | [6] | [7] | [8]
active: [3] 2.88 µM

N#CSCSC#N
active: [1] 86.2 µM | [2] 90.6 µM | [3] 50 µM | [6] 80.6 µM
inactive: [4] | [5] | [7] | [8]

CC(C)[C@H](C(=O)O[C@H](C#N)c1cccc(Oc2ccccc2)c1)c1ccc(Cl)cc1
inactive: [1] | [2] | [3] | [4] | [5] | [6] | [9] | [7] | [8]

CNC(=O)ON=C(SC)C(=O)N(C)C
inactive: [1] | [2] | [3] | [4] | [5] | [6] | [9] | [7] | [8]

C#CC(C)(C)NC(=O)c1cc(Cl)cc(Cl)c1
inactive: [1] | [3] | [4] | [5] | [6] | [7] | [8]
active: [2] 40.9 µM

CNC(=O)Oc1cccc2c1OC(C)(C)O2
inactive: [1] | [2] | [3] | [4] | [5] | [6] | [9] | [7] | [8]

CCC(=O)Nc1ccc(Cl)c(Cl)c1
active: [1] 9.92 µM | [6] 50 µM
inactive: [2] | [3] | [4] | [5] | [9] | [7] | [8]

CCCSP(=O)(OCC)SCCC
inactive: [2] | [4] | [5] | [6] | [7] | [8]
active: [1] 15.5 µM | [3] 22.1 µM

COP(=O)(OC)OC(Br)C(Cl)(Cl)Br (stereo not drawn)
inactive: [1] | [2] | [3] | [4] | [5] | [6] | [7] | [8]

CCOP(=S)(OCC)Oc1ccc([N+](=O)[O-])cc1
active: [3] 1.78 µM
inactive: [1] | [2] | [4] | [5] | [6] | [7] | [8]

CCOP(=S)(OCC)Oc1cc(C)nc(C(C)C)n1
inactive: [1] | [2] | [3] | [4] | [5] | [6] | [9] | [7] | [8]

CNC(=O)ON=C(C)SC
inactive: [1] | [2] | [3] | [4] | [5] | [6] | [7] | [8]

COP(=O)(NC(C)=O)SC (stereo not drawn)
inactive: [1] | [2] | [3] | [4] | [5] | [6] | [9] | [7] | [8]

CCOP(=S)(OCC)OC(Cl)C(Cl)(Cl)Cl (stereo not drawn)
inactive: [1] | [2] | [3] | [4] | [5] | [6] | [7] | [8]

CSC1=N[C@@](C)(c2ccccc2)C(=O)N1Nc1ccccc1
inactive: [4] | [7]
active: [1] 53.8 µM | [2] 30.6 µM | [3] 38 µM | [5] 13.5 µM | [6] 25 µM | [9] 76.6 µM | [8] 77.1 µM

CCc1cccc(C)c1N(C(=O)CCl)C(C)COC (stereo not drawn)
inactive: [2] | [3] | [4] | [5] | [6] | [7] | [8]
active: [1] 37.9 µM

CC[C@H](C)[C@H]1O[C@]2(C=C[C@@H]1C)C[C@@H]1C[C@@H](C/C=C(\C)[C@@H](O[C@H]3C[C@H](OC)[C@@H](O[C@H]4C[C@H](OC)[C@@H](NC)[C@H](C)O4)[C@H](C)O3)[C@@H](C)/C=C/C=C3\CO[C@@H]4[C@H](O)C(C)=C[C@@H](C(=O)O1)[C@]34O)O2
inactive: [3] | [6]
active: [1] 14.6 µM | [2] 7.23 µM | [4] 50 µM | [5] 2.78 µM | [7] 20.4 µM | [8] 74.3 µM

CON=C(C(=O)OC)c1ccccc1CON=C(C)c1cccc(C(F)(F)F)c1
inactive: [1] | [2] | [3] | [4] | [5] | [6] | [7] | [8]

CCCSP(=O)(OCC)Oc1ccc(Br)cc1Cl (stereo not drawn)
inactive: [1] | [2] | [3] | [4] | [5] | [6] | [9] | [7] | [8]

Cc1cc(C2CC2)nc(Nc2ccccc2)n1
inactive: [1] | [2] | [3] | [4] | [6] | [9] | [7] | [8]
active: [5] 29.7 µM

CCNc1nc(Cl)nc(NC(C)(C)C#N)n1
inactive: [1] | [2] | [3] | [4] | [5] | [6] | [9] | [7] | [8]

Nc1nc(N)nc(NC2CC2)n1
inactive: [1] | [2] | [3] | [4] | [5] | [6] | [7] | [8]

CCOC(=O)COc1cc(-c2nn(C)c(OC(F)F)c2Cl)c(F)cc1Cl
inactive: [1] | [2] | [3] | [4] | [5] | [6] | [7] | [8]

O=[N+]([O-])c1cc(C(F)(F)F)c(Cl)c([N+](=O)[O-])c1Nc1ncc(C(F)(F)F)cc1Cl
active: [1] 16.4 µM | [2] 23.1 µM | [3] 23 µM | [4] 69.3 µM | [8] 31.9 µM
inactive: [5] | [6] | [9] | [7]

CC1=NNC(=O)N(/N=C/c2cccnc2)C1
inactive: [1] | [2] | [3] | [4] | [5] | [6] | [7] | [8]

O=C(O)c1cc(Oc2ccc(C(F)(F)F)cc2Cl)ccc1[N+](=O)[O-]
inactive: [2] | [3] | [4] | [5] | [6] | [7] | [8]
active: [1] 20.3 µM
